Hits are enriched below; roughly 0.52% of the tested compounds scored in any of these assays.
Vif-APOBEC3G blk – qHTS for Inhibitors of Vif-A3G Interactions: qHTS; AID 602310, 2012; Potency, µM (top dose mostly 46.1 µM), actives largely listed as inhibitors; actives 0.076% (n = 410,000); DNA dC->dU-editing enzyme APOBEC-3G (Homo sapiens), Q9HC16; HeLa A3G-eYFP + Vif (tagged APOBEC3G with the HIV-1 protein that degrades it), YFP fluorescence, overnight; note: nearly all actives have a fitted effect of over 60% in size
Target sequence (Q9HC16 whole entry, looked up): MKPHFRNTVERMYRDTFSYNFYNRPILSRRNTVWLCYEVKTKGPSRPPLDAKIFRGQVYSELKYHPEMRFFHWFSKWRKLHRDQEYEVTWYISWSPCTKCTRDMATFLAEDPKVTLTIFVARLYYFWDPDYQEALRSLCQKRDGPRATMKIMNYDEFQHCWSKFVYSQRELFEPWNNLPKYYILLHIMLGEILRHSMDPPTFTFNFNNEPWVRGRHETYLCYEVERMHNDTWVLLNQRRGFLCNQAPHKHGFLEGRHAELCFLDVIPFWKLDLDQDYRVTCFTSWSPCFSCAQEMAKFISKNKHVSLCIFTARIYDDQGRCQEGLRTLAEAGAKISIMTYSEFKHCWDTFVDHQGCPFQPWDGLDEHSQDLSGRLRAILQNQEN
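HeLa cells stably expressing Vif and C-terminally eYFP-tagged A3G, seeded overnight at 37 deg C, then exposed to compound by pintool overnight at 37 deg C. Rise in yellow fluorescence (Ex 488/Em 500-530, Acumen) marks blocked Vif-driven A3G degradation.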
Vif-APOBEC3F blk – qHTS for Inhibitors of Vif-A3F Interactions: qHTS; HeLa A3F-eYFP + Vif (tagged APOBEC3F with the HIV-1 protein that degrades it), YFP fluorescence increase; Potency, µM (titrated, usually from 46.1 µM); actives 0.2% (n = 390,000); note: nearly all actives have a fitted effect of over 65% in size
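HeLa cells stably expressing A3F-eYFP plus Vif, plated and incubated overnight at 37 deg C, then exposed to compounds overnight at 37 deg C. Blocked degradation read as raised yellow fluorescence (Ex 488/Em 500-530).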
TRPML1 blocker – qHTS for Inhibitors of the Human Mucolipin Transient Receptor Potential 1 (TRPML1) | Mucolipin-1 (Homo sapiens), Q9GZU1 | TRPML1-inducible cells, Ca2+ dye fluorescence, FDSS; active compounds read low; inhibition of EC80 agonist-evoked calcium signal | activity change, negative = inhibition, % (concentration not given with the values) | actives 0.02% (n = 390,000); in the data active = activity change below about -50%; inconclusive = between about -30% and that limit;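 note: stimulus is agonist 54-4 at its EC80 concentration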
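Tet-induced TRPML1-DL cells loaded with Ca8 no-wash calcium dye were read kinetically on FDSS. Compound addition was followed by EC80 agonist 54-4 (4 uM final); inhibition was read over 110 s.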
PINK1 modulator – A Quantitative High throughput Screen to Identify Chemical Modulators of PINK1 Expression; PINK1 immunofluorescence, high-content cytometry, 24 h; Potency, µM (top dose mostly 76.6 µM), actives largely listed as activators; actives 0.2% (n = 410,000); active = well fitted activation curve with a large enough effect; inconclusive = small, poorly fitted or top-dose-only effect; cell line not stated here; note: nearly all actives have a fitted effect of over 65% in size
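Stable cell line treated 24 h with compounds at 5 concentrations (CCCP controls), then fixed and immunostained for PINK1 plus nuclear and cell stains; PINK1 immunofluorescence quantified by laser-scanning microplate cytometry.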
TRPML1 ag – qHTS for Agonists of the Human Mucolipin Transient Receptor Potential 1 (TRPML1). Mucolipin-1 (Homo sapiens), Q9GZU1. TRPML1-expressing cells, Ca2+ dye fluorescence, FDSS. activation, % (concentration not given with the values). actives 0.12% (n = 410,000). AID 624414, 2012; in the data active = activation above about 50%; inconclusive = mostly about 30% to 49%
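Calcium fluorescence on an FDSS kinetic reader gave the read-out. Tet-induced TRPML1-DL cells were plated overnight, dye-loaded (Ca8 with quencher, 45-90 min, room temperature, dark), then read 110 s after compound addition, and again 110 s after 4uM final 54-4 (EC80).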
Numbers stand for hits. Unless noted, calls come from the whole dose curve; as a rule, active = well fitted curve in the direction sought with a large enough effect; inconclusive = small, poorly fitted or top-dose-only effect, or another doubt; inactive = no such curve, though single readings can be large; an effect the other way counts as inactive or inconclusive.

Results for CCN1CCN(C2=CC3=CC(=C(C#N)C#N)CCC3CC2)CC1 (centres undefined) ?
Vif-APOBEC3G blk: inactive; Vif-APOBEC3F blk: inconclusive; TRPML1 blocker: inactive; PINK1 modulator: inconclusive; TRPML1 ag: 96

Results for N#CC(C#N)=C1C=C2C=C(N3CCOCC3)CCC2CC1 (centres undefined) ?
Vif-APOBEC3G blk: inactive; Vif-APOBEC3F blk: 11µM; TRPML1 blocker: inactive; PINK1 modulator: 16µM; TRPML1 ag: 123

What do the screens show for `Cc1ccc(N2C(=O)C(F)(F)C2c2ccccc2)cc1` (centres undefined)?
Vif-APOBEC3G blk: inactive; Vif-APOBEC3F blk: inactive; TRPML1 blocker: inactive; PINK1 modulator: inactive; TRPML1 ag: 63

Results for CC(C)(C)OC(=O)N1CCC(c2c(C(=O)NCc3ccc4c(c3)OCO4)cnn2-c2ccc(F)cc2F)CC1 ?
Vif-APOBEC3G blk: inactive; Vif-APOBEC3F blk: inactive; TRPML1 blocker: inactive; PINK1 modulator: inactive; TRPML1 ag: inactive

How did N#C/C(=C\c1ccc(-c2ccc(C(=O)O)cc2)o1)c1nc2ccccc2[nH]1 do in these assays?
Vif-APOBEC3G blk: inconclusive; Vif-APOBEC3F blk: inconclusive; TRPML1 blocker: inactive; PINK1 modulator: inactive; TRPML1 ag: 61

What do the screens show for `CCOc1cc(CNC(=O)c2ccc3nc(C(C)C)oc3c2)cc(OCC)c1OCC`?
Vif-APOBEC3G blk: inactive; Vif-APOBEC3F blk: inactive; TRPML1 blocker: inactive; PINK1 modulator: inactive; TRPML1 ag: inactive

Results for O=C(C1CC(=O)N(c2ccccc2)C1)N1CCN(c2ccccc2)CC1 (centres undefined) ?
Vif-APOBEC3G blk: inactive; Vif-APOBEC3F blk: inactive; TRPML1 blocker: inactive; PINK1 modulator: inactive; TRPML1 ag: inactive

Results for CN1CCN(C2=CC3=CC(=C(C#N)C#N)CCC3CC2)CC1 (centres undefined) ?
Vif-APOBEC3G blk: inactive; Vif-APOBEC3F blk: inactive; TRPML1 blocker: -71; PINK1 modulator: inconclusive; TRPML1 ag: 140

How did Cc1ccc(NC(=O)c2ccc(CNS(=O)(=O)c3ccc4c(c3)C(C)(C)C(=O)N4C)cc2)cc1F do in these assays?
Vif-APOBEC3G blk: inactive; Vif-APOBEC3F blk: inactive; TRPML1 blocker: inactive; PINK1 modulator: inactive; TRPML1 ag: inactive

Results for COc1ccc(/C=C2\CC/C(=C\c3ccc(OC)cc3OC)C2=O)c(OC)c1 ?
Vif-APOBEC3G blk: inactive; Vif-APOBEC3F blk: 8.9µM; TRPML1 blocker: inactive; PINK1 modulator: inactive; TRPML1 ag: inconclusive

Results for COc1ccc(C(=O)c2sc3nc(-c4ccc(C)cc4)cc(C(F)(F)F)c3c2N)cc1 ?
Vif-APOBEC3G blk: 8.9µM; Vif-APOBEC3F blk: 1.3µM; TRPML1 blocker: inactive; PINK1 modulator: inactive; TRPML1 ag: inactive

Results for Cc1ccc2[nH]c(=O)c3cc(C(=O)N(C)C4CCCCC4)sc3c2c1 ?
Vif-APOBEC3G blk: inactive; Vif-APOBEC3F blk: inactive; TRPML1 blocker: inactive; PINK1 modulator: inactive; TRPML1 ag: inactive

What do the screens show for `Cc1ccc(/C=C(\C#N)C(=O)Nc2c(C)cccc2C)s1`?
Vif-APOBEC3G blk: inactive; Vif-APOBEC3F blk: inactive; TRPML1 blocker: inactive; PINK1 modulator: inactive; TRPML1 ag: inactive

Results for CC(C)c1ccc(C2NC(=S)NC3=C2C(=O)CC(C)(C)C3)cc1 (centres undefined) ?
Vif-APOBEC3G blk: inactive; Vif-APOBEC3F blk: inactive; TRPML1 blocker: inactive; PINK1 modulator: inactive; TRPML1 ag: inactive

How did Cc1ccc(NC(=O)/C(C#N)=C/c2ccc(C)s2)c(C)c1 do in these assays?
Vif-APOBEC3G blk: 11µM; Vif-APOBEC3F blk: inconclusive; TRPML1 blocker: inactive; PINK1 modulator: inactive; TRPML1 ag: inactive

Results for N#C/C(=C/c1ccc(N2CCOCC2)o1)c1ccc(Cl)cc1 ?
Vif-APOBEC3G blk: 7.1µM; Vif-APOBEC3F blk: inconclusive; TRPML1 blocker: inactive; PINK1 modulator: 13µM; TRPML1 ag: inactive

What do the screens show for `O=C(Nc1cccc([N+](=O)[O-])c1)c1ccncc1`?
Vif-APOBEC3G blk: inactive; Vif-APOBEC3F blk: inactive; TRPML1 blocker: inactive; PINK1 modulator: inactive; TRPML1 ag: inactive

What do the screens show for `N#CC(C#N)=C1C=C2C=C(N3CCCCCC3)CCC2CC1` (centres undefined)?
Vif-APOBEC3G blk: inactive; Vif-APOBEC3F blk: inconclusive; TRPML1 blocker: inactive; PINK1 modulator: 11µM; TRPML1 ag: 100

What do the screens show for `COc1ccc(/C=N/NC(=O)c2sc3nc(C)cc(C)c3c2N)cc1`?
Vif-APOBEC3G blk: inactive; Vif-APOBEC3F blk: inactive; TRPML1 blocker: inactive; PINK1 modulator: inactive; TRPML1 ag: inactive

How did Cc1cc(C(F)(F)F)c2c(N)c(C(=O)NCc3ccc(Cl)cc3)sc2n1 do in these assays?
PINK1 modulator: inactive; TRPML1 ag: inactive

How did Cc1cccc(/C=C(\C#N)c2nc3ccccc3c(=O)[nH]2)c1 do in these assays?
Vif-APOBEC3G blk: inactive; Vif-APOBEC3F blk: inactive; TRPML1 blocker: inactive; PINK1 modulator: inactive; TRPML1 ag: inactive

Results for O[C@@H]1CN(Cc2ccc(-n3cccn3)cc2)CC[C@H]1N1CCN(c2ccccc2F)CC1 ?
Vif-APOBEC3G blk: inactive; Vif-APOBEC3F blk: inactive; TRPML1 blocker: inactive; PINK1 modulator: inactive; TRPML1 ag: inactive

Results for CCCn1c2c(c(=N)c3c1CCC3)CCC2 ?
Vif-APOBEC3G blk: inactive; Vif-APOBEC3F blk: inactive; TRPML1 blocker: inactive; PINK1 modulator: inactive; TRPML1 ag: inactive

How did CCC1(C)CC2(CCCN(CCC(O)(c3ccccc3)c3ccccc3)C2)CCO1 (centres undefined) do in these assays?
Vif-APOBEC3G blk: inactive; Vif-APOBEC3F blk: inactive; TRPML1 blocker: inactive; PINK1 modulator: 45µM; TRPML1 ag: inactive

What do the screens show for `O=c1[nH]c(/C=C/c2cccc3ccccc23)nc2ccccc12`?
Vif-APOBEC3G blk: inconclusive; Vif-APOBEC3F blk: 13µM; TRPML1 blocker: inactive; PINK1 modulator: inactive; TRPML1 ag: inactive

How did O=C(NC(=S)N1CCN(C2CCCCC2)CC1)c1ccccc1 do in these assays?
Vif-APOBEC3G blk: inactive; Vif-APOBEC3F blk: 22µM; TRPML1 blocker: inactive; PINK1 modulator: inactive; TRPML1 ag: inactive

Results for CC1=Nc2ccccc2/C1=C/c1nc(-c2ccc(C)s2)oc1O ?
Vif-APOBEC3G blk: inactive; Vif-APOBEC3F blk: inactive; TRPML1 blocker: inactive; PINK1 modulator: inactive; TRPML1 ag: inactive

Results for COc1ccc(Cl)cc1NC(=O)CN(C)C(=O)c1ccc(N2CCCCC2)c([N+](=O)[O-])c1 ?
Vif-APOBEC3G blk: inactive; Vif-APOBEC3F blk: inactive; TRPML1 blocker: inactive; PINK1 modulator: inactive; TRPML1 ag: 61

How did Cc1ccc2nc(/C(C#N)=C/c3ccc(-c4cccc(Cl)c4)o3)[nH]c2c1 do in these assays?
Vif-APOBEC3G blk: 7.9µM; Vif-APOBEC3F blk: 3.2µM; TRPML1 blocker: inactive; PINK1 modulator: inconclusive; TRPML1 ag: inconclusive

Results for CN(C(=O)CSCC(=O)O)C1CCCCC1 ?
Vif-APOBEC3G blk: inactive; Vif-APOBEC3F blk: inactive; TRPML1 blocker: inactive; PINK1 modulator: inactive; TRPML1 ag: inactive
